# In article PMC7862700, “An all-to-all approach to the identification of sequence-specific readers for epigenetic DNA modifications on cytosine”:
# What was measured:
# Test in all cases: DAPPL (digital affinity profiling via proximity ligation, sequencing); 10 mM Tris-HCl pH 7.5, 50 mM NaCl, 1 mM DTT, 4% glycerol, room temperature, 30 min; GST-TFs on glutathione beads, 16-mer random dsDNA library, 0.1% formaldehyde crosslink after washing; high values mean tight binding
# FLI1 = target: T1, FLI1 (Homo sapiens, UniProt Q01543 1-452); details: protein: recombinant; tags: N-terminal GST; dsDNA, one strand shown
# T1 sequence: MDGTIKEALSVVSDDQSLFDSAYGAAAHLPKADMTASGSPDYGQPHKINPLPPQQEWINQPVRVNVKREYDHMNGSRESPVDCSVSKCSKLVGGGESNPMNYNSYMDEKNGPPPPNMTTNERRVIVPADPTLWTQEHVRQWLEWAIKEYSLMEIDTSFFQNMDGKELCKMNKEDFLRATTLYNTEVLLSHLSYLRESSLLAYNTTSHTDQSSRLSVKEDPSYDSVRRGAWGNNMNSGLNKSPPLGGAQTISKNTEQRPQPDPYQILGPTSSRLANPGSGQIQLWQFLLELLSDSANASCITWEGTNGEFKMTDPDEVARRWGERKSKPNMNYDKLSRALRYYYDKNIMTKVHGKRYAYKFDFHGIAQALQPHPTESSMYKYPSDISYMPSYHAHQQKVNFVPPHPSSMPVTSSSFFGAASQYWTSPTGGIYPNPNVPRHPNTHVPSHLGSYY
# How it was run: (§1)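 Human transcription factors were made in yeast as GST fusions, captured on glutathione beads and barcoded with DNA. With a tag-only sample included, the pool was incubated with 200 nmole of a random double-stranded 16-mer DNA library in Tris/NaCl/DTT/glycerol buffer at room temperature for 30 min, then crosslinked with 0.1% formaldehyde after washing, ligated by proximity, amplified and sequenced. For binding signal, each hexamer's read frequency for a factor is divided by its frequency for the tag-only sample.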
# ELK1 = target: T2, ELK1 (Homo sapiens, UniProt P19419 1-428); details: protein: recombinant; tags: N-terminal GST; dsDNA, one strand shown
# T2 sequence: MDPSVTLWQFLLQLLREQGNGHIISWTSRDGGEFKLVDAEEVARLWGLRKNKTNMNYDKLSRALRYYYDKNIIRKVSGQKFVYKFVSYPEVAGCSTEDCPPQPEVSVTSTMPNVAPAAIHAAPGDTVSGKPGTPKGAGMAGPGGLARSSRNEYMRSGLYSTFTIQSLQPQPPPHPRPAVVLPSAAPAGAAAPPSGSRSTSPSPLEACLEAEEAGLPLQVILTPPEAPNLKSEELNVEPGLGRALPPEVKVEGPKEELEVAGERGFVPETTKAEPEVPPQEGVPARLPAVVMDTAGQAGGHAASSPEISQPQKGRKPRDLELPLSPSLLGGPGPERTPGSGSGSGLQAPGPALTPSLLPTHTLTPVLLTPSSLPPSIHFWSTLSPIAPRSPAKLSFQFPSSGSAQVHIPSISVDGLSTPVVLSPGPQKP
# How it was run: as §1
# GABPA = target: T3, GABPA (Homo sapiens, UniProt Q06546 1-454); details: protein: recombinant; tags: N-terminal GST; dsDNA, one strand shown
# T3 sequence: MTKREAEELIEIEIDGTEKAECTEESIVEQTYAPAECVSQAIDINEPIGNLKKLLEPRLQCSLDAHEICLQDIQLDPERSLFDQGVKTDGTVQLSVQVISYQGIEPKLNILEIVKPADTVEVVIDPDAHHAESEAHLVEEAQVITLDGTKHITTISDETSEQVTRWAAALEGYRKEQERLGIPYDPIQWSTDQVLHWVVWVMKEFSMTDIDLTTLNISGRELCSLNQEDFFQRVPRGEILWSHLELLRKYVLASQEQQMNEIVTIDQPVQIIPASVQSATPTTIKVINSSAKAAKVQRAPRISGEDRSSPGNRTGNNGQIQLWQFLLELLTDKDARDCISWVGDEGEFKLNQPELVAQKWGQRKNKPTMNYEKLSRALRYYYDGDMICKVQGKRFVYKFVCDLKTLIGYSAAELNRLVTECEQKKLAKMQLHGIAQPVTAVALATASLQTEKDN
# How it was run: as §1
# ERG = target: T4, ERG (Homo sapiens, UniProt P11308 1-479); details: protein: recombinant; tags: N-terminal GST; dsDNA, one strand shown
# T4 sequence: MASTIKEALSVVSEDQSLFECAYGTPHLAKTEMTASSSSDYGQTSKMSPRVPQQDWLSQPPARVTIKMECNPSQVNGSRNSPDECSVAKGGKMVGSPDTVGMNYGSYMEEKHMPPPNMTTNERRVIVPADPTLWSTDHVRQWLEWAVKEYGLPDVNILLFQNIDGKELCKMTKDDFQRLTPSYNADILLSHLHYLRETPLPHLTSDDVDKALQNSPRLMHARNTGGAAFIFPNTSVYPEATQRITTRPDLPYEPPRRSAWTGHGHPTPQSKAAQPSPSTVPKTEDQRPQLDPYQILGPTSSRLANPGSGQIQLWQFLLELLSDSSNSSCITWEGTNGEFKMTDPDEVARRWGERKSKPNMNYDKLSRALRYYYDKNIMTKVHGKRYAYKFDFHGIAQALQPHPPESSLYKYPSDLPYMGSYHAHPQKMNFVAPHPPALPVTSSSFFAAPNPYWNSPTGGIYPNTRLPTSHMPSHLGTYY
# How it was run: as §1
# ELF1 = ELF1 (Homo sapiens, UniProt P32519 1-619); details: protein: recombinant; tags: N-terminal GST; dsDNA, one strand shown
# Chain of ELF1 (P32519 whole entry): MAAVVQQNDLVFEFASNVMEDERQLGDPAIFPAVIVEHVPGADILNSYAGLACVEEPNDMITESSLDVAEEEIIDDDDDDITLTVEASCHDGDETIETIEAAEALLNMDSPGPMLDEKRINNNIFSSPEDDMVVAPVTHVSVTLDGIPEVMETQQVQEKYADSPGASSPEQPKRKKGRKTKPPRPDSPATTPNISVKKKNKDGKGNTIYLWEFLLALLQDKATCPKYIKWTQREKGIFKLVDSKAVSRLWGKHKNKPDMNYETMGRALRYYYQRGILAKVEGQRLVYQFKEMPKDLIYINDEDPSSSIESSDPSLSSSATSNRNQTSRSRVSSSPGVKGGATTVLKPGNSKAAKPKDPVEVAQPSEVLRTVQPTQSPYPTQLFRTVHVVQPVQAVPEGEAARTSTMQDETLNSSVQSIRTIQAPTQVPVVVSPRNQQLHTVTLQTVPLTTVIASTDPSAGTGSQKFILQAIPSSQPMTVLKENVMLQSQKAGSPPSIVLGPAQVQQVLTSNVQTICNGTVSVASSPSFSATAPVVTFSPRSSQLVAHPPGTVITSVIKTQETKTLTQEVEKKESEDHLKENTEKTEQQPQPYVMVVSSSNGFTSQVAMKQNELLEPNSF
# How it was run: as §1
# EHF = target: T5, EHF (Homo sapiens, UniProt Q9NZC4 1-300); details: protein: recombinant; tags: N-terminal GST; dsDNA, one strand shown
# T5 sequence: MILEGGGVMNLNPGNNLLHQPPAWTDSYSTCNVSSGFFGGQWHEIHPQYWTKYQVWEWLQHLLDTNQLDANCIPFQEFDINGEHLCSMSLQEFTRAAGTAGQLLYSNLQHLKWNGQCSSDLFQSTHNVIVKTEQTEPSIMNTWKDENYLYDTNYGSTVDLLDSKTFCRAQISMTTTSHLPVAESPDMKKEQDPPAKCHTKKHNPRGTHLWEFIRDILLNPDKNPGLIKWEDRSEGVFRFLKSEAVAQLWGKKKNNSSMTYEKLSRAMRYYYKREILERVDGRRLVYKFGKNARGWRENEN
# How it was run: as §1
# SPI1 = SPI1 (Homo sapiens, UniProt P17947 1-270); details: protein: recombinant; tags: N-terminal GST; dsDNA, one strand shown
# How it was run: as §1
# SPIB = SPIB (Homo sapiens, UniProt Q01892 1-262); details: protein: recombinant; tags: N-terminal GST; dsDNA, one strand shown
# Chain of SPIB (Q01892 whole entry): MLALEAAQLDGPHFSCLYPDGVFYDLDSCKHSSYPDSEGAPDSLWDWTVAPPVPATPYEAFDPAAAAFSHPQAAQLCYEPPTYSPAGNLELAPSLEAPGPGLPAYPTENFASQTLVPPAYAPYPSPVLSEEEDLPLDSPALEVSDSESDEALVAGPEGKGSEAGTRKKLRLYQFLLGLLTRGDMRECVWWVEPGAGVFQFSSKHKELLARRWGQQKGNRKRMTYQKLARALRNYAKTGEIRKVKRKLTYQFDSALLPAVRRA
# How it was run: as §1
# ELK3 = target: T6, ELK3 (Homo sapiens, UniProt P41970 1-407); details: protein: recombinant; tags: N-terminal GST; dsDNA, one strand shown
# T6 sequence: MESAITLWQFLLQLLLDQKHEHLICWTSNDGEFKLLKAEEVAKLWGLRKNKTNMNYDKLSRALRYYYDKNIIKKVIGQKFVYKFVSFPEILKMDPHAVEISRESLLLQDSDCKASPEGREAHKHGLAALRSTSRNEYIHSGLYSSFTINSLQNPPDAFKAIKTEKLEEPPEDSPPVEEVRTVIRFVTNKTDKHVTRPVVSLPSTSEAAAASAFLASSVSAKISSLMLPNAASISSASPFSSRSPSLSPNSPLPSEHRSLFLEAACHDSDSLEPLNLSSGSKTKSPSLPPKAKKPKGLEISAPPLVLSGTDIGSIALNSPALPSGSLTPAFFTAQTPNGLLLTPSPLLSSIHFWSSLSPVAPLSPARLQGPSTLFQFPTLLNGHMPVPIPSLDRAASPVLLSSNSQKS
# How it was run: as §1
# FEV = target: T7, FEV (Homo sapiens, UniProt Q99581 1-238); details: protein: recombinant; tags: N-terminal GST; dsDNA, one strand shown
# T7 sequence: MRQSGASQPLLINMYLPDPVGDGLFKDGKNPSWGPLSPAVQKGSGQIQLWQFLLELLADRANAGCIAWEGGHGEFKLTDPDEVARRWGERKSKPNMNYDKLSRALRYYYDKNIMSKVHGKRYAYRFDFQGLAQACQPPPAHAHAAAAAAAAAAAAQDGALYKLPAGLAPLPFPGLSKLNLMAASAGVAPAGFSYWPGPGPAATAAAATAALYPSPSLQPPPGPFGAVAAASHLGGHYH
# How it was run: as §1
# ETV5 = ETV5 (Homo sapiens, UniProt P41161 1-510); details: protein: recombinant; tags: N-terminal GST; dsDNA, one strand shown
# Chain of ETV5 (P41161 whole entry): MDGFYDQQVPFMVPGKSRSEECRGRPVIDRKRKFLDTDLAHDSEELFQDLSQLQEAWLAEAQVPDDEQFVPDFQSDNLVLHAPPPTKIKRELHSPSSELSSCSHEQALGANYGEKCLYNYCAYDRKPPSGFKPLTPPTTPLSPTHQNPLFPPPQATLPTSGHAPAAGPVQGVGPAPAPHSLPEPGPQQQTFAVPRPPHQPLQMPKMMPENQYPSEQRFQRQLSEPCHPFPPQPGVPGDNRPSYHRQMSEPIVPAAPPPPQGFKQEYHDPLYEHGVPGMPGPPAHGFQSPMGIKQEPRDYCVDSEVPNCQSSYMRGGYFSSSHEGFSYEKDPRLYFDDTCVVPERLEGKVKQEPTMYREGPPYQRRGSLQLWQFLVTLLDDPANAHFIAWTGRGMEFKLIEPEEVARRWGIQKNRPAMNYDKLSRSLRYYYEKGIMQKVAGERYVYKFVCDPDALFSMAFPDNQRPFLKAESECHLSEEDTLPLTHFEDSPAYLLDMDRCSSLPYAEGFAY
# How it was run: as §1
# HSF1 = HSF1 (Homo sapiens, UniProt Q00613 1-529); details: protein: recombinant; tags: N-terminal GST; chain copies: 3; dsDNA, one strand shown
# Chain of HSF1 (Q00613 whole entry): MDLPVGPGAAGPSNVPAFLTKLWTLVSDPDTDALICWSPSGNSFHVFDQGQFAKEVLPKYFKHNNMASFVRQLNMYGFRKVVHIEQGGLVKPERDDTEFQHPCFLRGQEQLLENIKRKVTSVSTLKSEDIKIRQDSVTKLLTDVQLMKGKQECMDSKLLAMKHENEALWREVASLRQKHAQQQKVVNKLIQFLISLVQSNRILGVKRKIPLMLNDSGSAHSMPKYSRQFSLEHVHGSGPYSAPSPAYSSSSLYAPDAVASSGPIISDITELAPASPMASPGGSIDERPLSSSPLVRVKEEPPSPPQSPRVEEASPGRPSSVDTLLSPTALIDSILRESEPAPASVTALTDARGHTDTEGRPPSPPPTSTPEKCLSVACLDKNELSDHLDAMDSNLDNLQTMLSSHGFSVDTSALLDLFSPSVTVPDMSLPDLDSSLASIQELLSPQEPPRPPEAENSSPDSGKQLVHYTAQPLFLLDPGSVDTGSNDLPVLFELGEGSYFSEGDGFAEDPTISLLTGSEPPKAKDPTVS
# How it was run: as §1
# SPIC = target: T8, SPIC (Homo sapiens, UniProt Q8N5J4 1-248); details: protein: recombinant; tags: N-terminal GST; dsDNA, one strand shown
# T8 sequence: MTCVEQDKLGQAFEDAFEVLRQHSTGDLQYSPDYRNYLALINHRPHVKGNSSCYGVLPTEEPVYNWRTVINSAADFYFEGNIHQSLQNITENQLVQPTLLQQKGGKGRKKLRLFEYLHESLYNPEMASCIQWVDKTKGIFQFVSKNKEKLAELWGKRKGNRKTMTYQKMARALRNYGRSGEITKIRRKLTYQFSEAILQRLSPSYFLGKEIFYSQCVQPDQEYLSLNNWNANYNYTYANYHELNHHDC
# How it was run: as §1
# ELF4 = ELF4 (Homo sapiens, UniProt Q99607 1-663); details: protein: recombinant; tags: N-terminal GST; dsDNA, one strand shown
# Chain of ELF4 (Q99607 whole entry): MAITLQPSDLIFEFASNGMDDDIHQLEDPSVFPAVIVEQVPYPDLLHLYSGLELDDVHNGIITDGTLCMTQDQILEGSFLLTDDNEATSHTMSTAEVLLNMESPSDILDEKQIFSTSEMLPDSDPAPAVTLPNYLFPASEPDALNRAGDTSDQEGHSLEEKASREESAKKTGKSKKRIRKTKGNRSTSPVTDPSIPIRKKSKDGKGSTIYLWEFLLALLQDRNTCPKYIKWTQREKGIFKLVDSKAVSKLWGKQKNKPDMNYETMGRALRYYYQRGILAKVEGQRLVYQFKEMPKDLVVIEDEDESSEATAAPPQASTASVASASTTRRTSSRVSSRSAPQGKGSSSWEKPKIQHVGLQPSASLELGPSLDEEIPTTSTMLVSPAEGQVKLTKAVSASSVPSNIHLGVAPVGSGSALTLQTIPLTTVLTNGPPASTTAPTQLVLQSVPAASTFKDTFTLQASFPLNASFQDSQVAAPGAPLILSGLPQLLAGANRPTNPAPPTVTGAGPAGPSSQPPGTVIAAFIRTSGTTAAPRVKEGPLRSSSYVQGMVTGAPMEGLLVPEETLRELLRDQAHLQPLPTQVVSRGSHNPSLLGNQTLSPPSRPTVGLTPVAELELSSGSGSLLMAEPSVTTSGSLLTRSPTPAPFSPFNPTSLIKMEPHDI
# How it was run: as §1
# ELK4 = target: T9, ELK4 (Homo sapiens, UniProt P28324-2 1-405); details: protein: recombinant; tags: N-terminal GST; dsDNA, one strand shown
# T9 sequence: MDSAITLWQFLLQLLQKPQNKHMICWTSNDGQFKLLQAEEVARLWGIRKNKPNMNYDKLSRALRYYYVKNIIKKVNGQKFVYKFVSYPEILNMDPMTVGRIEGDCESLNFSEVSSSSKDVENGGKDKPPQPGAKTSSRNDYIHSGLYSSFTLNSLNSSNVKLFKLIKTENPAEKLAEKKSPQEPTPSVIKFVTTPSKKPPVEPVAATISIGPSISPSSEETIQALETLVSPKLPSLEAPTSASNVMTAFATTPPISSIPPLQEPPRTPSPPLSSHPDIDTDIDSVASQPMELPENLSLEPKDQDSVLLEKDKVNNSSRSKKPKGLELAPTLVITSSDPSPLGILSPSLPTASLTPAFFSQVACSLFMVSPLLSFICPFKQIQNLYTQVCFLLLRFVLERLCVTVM
# How it was run: as §1
# ETV2 = target: T10, ETV2 (Homo sapiens, UniProt O00321 1-342); details: protein: recombinant; tags: N-terminal GST; dsDNA, one strand shown
# T10 sequence: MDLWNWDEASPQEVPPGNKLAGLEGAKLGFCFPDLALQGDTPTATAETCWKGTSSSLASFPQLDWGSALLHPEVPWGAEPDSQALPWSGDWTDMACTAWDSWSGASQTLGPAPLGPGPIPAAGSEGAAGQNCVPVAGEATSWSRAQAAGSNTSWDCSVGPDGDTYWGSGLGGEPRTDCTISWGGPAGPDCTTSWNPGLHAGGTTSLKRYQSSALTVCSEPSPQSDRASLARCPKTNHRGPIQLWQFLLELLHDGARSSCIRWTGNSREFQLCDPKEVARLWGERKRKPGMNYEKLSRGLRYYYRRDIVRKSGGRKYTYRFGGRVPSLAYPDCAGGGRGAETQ
# How it was run: as §1
# ELF3 = target: T11, ELF3 (Homo sapiens, UniProt P78545 1-371); details: protein: recombinant; tags: N-terminal GST; dsDNA, one strand shown
# T11 sequence: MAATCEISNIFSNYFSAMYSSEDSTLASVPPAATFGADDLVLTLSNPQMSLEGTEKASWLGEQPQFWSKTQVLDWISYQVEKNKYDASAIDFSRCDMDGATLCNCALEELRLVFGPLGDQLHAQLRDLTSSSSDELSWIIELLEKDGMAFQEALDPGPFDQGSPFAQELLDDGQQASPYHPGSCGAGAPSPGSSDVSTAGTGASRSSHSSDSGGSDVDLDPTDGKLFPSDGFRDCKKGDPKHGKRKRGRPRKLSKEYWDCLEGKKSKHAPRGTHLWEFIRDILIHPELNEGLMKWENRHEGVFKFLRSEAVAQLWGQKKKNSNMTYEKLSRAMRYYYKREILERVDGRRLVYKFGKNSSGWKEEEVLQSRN
# How it was run: as §1
# CRX = CRX (Homo sapiens, UniProt O43186 1-299); details: protein: recombinant; tags: N-terminal GST; dsDNA, one strand shown
# Chain of CRX (O43186 whole entry): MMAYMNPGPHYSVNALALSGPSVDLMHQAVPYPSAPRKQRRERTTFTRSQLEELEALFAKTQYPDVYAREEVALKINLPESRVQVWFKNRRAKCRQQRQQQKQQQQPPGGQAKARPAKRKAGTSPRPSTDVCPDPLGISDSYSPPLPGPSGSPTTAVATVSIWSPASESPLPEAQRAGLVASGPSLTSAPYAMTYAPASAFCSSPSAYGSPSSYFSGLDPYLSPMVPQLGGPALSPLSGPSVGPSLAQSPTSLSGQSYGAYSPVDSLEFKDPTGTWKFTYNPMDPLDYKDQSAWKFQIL
# How it was run: as §1
# ETV1 = ETV1 (Homo sapiens, UniProt P50549 1-477); details: protein: recombinant; tags: N-terminal GST; dsDNA, one strand shown
# Chain of ETV1 (P50549 whole entry): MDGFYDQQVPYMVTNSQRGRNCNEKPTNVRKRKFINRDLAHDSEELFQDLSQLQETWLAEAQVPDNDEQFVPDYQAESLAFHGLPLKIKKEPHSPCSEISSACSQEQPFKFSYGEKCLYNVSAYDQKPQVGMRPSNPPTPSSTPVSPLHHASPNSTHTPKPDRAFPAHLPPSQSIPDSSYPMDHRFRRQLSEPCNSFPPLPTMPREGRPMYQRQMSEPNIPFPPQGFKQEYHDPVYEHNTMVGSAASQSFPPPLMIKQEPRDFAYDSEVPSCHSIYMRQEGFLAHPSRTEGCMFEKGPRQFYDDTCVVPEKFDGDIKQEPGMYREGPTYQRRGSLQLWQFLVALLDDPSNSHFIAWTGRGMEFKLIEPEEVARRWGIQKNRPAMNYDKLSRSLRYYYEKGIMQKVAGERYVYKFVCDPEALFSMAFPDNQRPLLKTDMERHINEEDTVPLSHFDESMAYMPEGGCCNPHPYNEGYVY
# How it was run: as §1
sequence,measurement,setting,value
TAAATA,binding signal,FLI1,"1.23 fold enrichment (6-mer frequency, TF over GST control)"
same,binding signal,ELK1,"1.18 fold enrichment (6-mer frequency, TF over GST control)"
same,binding signal,GABPA,"1.21 fold enrichment (6-mer frequency, TF over GST control)"
same,binding signal,ERG,"1.2 fold enrichment (6-mer frequency, TF over GST control)"
same,binding signal,ELF1,"1.21 fold enrichment (6-mer frequency, TF over GST control)"
same,binding signal,EHF,"1.23 fold enrichment (6-mer frequency, TF over GST control)"
same,binding signal,SPI1,"1.29 fold enrichment (6-mer frequency, TF over GST control)"
same,binding signal,SPIB,"1.35 fold enrichment (6-mer frequency, TF over GST control)"
same,binding signal,ELK3,"1.33 fold enrichment (6-mer frequency, TF over GST control)"
same,binding signal,FEV,"1.19 fold enrichment (6-mer frequency, TF over GST control)"
same,binding signal,ETV5,"1.27 fold enrichment (6-mer frequency, TF over GST control)"
same,binding signal,HSF1,"1.6 fold enrichment (6-mer frequency, TF over GST control)"
same,binding signal,SPIC,"1.17 fold enrichment (6-mer frequency, TF over GST control)"
same,binding signal,ELF4,"1.26 fold enrichment (6-mer frequency, TF over GST control)"
same,binding signal,ELK4,"1.27 fold enrichment (6-mer frequency, TF over GST control)"
same,binding signal,ETV2,"1.36 fold enrichment (6-mer frequency, TF over GST control)"
same,binding signal,ELF3,"1.3 fold enrichment (6-mer frequency, TF over GST control)"
same,binding signal,CRX,"2.12 fold enrichment (6-mer frequency, TF over GST control)"
same,binding signal,ETV1,"1.24 fold enrichment (6-mer frequency, TF over GST control)"
